Records with an inconclusive call do not appear. A call without a number means that no potency is given here. Active and inactive are the calls of the source. Calls follow the shape of the dose curve; as a rule, active = well fitted activation curve with a large enough effect in the signal ratio in the repeat runs (not every such curve was filed as active); inconclusive = weak or mixed curves, or effect the other way; inactive = flat fitted curve, though single readings scatter; the % refers to the signal ratio.

Chain of Estrogen receptor beta (Homo sapiens) (Q92731 whole entry, looked up, the tested form may be a part): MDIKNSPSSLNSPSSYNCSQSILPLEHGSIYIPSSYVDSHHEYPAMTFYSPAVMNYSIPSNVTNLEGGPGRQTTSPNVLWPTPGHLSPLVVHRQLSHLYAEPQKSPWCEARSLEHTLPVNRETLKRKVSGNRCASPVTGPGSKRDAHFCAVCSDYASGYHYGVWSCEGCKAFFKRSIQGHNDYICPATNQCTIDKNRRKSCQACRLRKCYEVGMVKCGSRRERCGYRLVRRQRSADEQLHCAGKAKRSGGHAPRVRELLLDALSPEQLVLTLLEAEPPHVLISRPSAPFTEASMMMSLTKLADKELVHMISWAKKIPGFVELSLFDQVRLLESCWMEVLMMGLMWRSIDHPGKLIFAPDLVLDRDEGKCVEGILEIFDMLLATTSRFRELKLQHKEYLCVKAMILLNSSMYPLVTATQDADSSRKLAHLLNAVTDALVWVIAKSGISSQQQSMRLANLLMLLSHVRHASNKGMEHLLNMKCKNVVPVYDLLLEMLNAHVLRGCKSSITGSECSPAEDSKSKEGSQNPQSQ

The target in this assay is Estrogen receptor beta (Homo sapiens) (UniProt Q92731). Put plainly: qHTS assay to identify small molecule agonists of the estrogen receptor beta (ER-beta) signaling pathway (AID 1259377). As to conditions: ER-beta-UAS-bla HEK293T, beta-lactamase FRET ratio, 16 h; series mostly up to 92.4 µM. The procedure, abridged:
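Agonist mode cell assay in GripTite HEK293T cells expressing an ER-beta fusion that drives beta-lactamase from an Upstream Activator Sequence; 16 hr compound exposure at 37C, then 2 h LiveBLAzer B/G FRET substrate at room temperature, fluorescence read-out.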
In general terms: In qHTS, concentration-response curves come from the screen itself.
With `NS(=O)(=O)c1ccc(NC(=O)CCC(=O)O)cc1`, the Potency result was “inactive”.

Regarding `CCCCCCCCSCC`, the Potency result is “inactive”.

Take `CC(C)N(c1ccccc1)C(C)C`: the Potency result was “inactive”.

As for `CC(C)CC(=O)O`, the Potency entry was “inactive”.

For `C=C(C)C(=O)OCCOP(=O)(O)OCCOC(=O)C(=C)C`, the Potency result is “inactive”.

On to `CC(=O)NCCCCCC(=O)O`, for which the Potency result is “inactive”.

In the case of `COC(=O)CCCCCCCC(=O)OC`, the Potency result is “inactive”.

As to `CN(C)C(=O)CNC(=O)Cc1ccccc1`, the Potency result was “inactive”.

As to `C[C@H](N)[C@H](O)c1cccc(O)c1`, the Potency entry was “inactive”.

`Cc1ccc2c(c1)OCC(=O)CO2`: the Potency result is “inactive”.

On to `C[C@H](CCC(=O)O)[C@H]1CC[C@H]2[C@@H]3C(=O)C[C@@H]4CC(=O)CC[C@]4(C)[C@H]3CC(=O)[C@]12C`, for which the Potency result is “inactive”.

Turning to `Cc1ccc(C=O)cc1C`, the Potency entry was “inactive”.

Consider `CCCCCCCCOS(=O)(=O)O`, for which the Potency entry is “inactive”.

With `CC(=O)/C=C/C1C(C)=CCC(C)C1(C)C` (stereo not drawn), the Potency entry is “inactive”.

Turning to `CCCC(=O)C(C)=O`, the Potency result is “inactive”.

Take `O=C1CCCC(=O)O1`: the Potency result was “inactive”.

Consider `CCOC(=O)CC(=O)c1ccccc1`, for which the Potency entry is “inactive”.

As to `C[C@@H](O)[C@H]1C(=O)N2C(C(=O)O)=C(SCCN=CN)C[C@H]12`, the Potency result is “inactive”.

In the case of `CC(C)OC(=O)CCCCC(=O)OC(C)C`, the Potency entry is “inactive”.

For `CNS(=O)(=O)CCc1ccc2[nH]cc(C3CCN(C)CC3)c2c1`, the Potency result is “inactive”.

`CC(=C(CCOC(=O)C(C)C)SSC(CCOC(=O)C(C)C)=C(C)N(C=O)Cc1cnc(C)nc1N)N(C=O)Cc1cnc(C)nc1N`: the Potency result is “inactive”.

With `O=S(=O)(O)c1ccc2cc(O)c(S(=O)(=O)O)cc2c1`, the Potency result is “inactive”.

Turning to `CCCCCCCC/C=C\CCCCCCCC(=O)OCCCC`, the activation was -0.0077% [at 19 µM] (inactive).

Source of the values: PubChem BioAssay (Tox21).
